A selection: hits, their analogues and other compounds. The true share with any hit is near 1.1%.
TRPV1 ag: human TRPV1 agonism; Q8NER1; 320,000 tested, 0.19% active; activation, % at 8.33 µM; TRPV1-expressing cells, Fluo-8 calcium influx, agonist mode; in the data active means activation above about 80%; inconclusive means between about 30% and that limit; further: 0% is about no effect
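TRPV1-expressing cells were cultured overnight at 35.5C and loaded with Fluo-8 calcium dye for 40 to 90 min at room temperature. After a 10 s baseline, compound was added and calcium influx was read kinetically for 3 min (ex 480/em 520 nm).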
TRPV1 PAM: enhances activation of the human vanilloid receptor TRPV1. 320,000 tested, 0.02% active. potentiation, % at 8.33 µM. TRPV1-expressing cells, Fluo-8 calcium influx, capsaicin EC20 potentiation; in the data active means potentiation above about 80%; inconclusive means between about 30% and that limit; further: 0% is about no effect
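Fluo-8 calcium influx in TRPV1-expressing cells, kinetic read (ex 480/em 520 nm). Compound added and read 3 min for agonist activity, followed by capsaicin at EC20 final and 2 min further read for enhancement.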
gsp antagonist: gsp mutant antagonism; gsp-mutant cells, cAMP HTRF, 30 min; Potency, µM (titrated, usually from 76.9 µM), inactives show top-dose activity change, negative = inhibition, usual class: inhibitors; 340,000 tested, 0.4% active; AID 624288; calls by dose curve; cell line not stated here;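 further: intracellular cAMP measured with PDE inhibitor Ro 20-1724 present during compound exposure; potency means the concentration at half of the fitted maximal effect; on the % scale 0 is the no-effect control and ±100 the full control effect; nearly all actives have a fitted effect of over 65% in size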
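HTRF cAMP read-out (cAMP-d2 plus anti-cAMP antibody-K in lysis buffer, 30 min RT). Before lysis, cells are exposed to compounds with […] for 30 min at 37C in DPBS containing Ca/Mg, BSA and Tween 20.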
RXFP1 ag: agonists of human relaxin receptor RXFP1. 370,000 tested, 0.3% active. Q9HBX9. Potency, µM (titrated, usually from 57.5 µM), for inactives: at the highest dose activation, hits mostly activators. HEK293T-RXFP1 cAMP TR-FRET, 30 min; response scale: percent of porcine relaxin response, buffer zero; active means well fitted activation curve with a large enough effect; inconclusive means small, poorly fitted or top-dose-only effect; further: potency means the concentration at half of the fitted maximal effect; on the % scale 0 is the no-effect control and ±100 the full control effect; nearly all actives have a fitted effect of over 60% in size
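HEK293 cells stably expressing RXFP1, treated 30 min at 37C with compounds plus PDE4 inhibitor Ro 20174; cAMP measured by HTRF TR-FRET. Normalized to buffer and 29 nM porcine relaxin; EC50 by Hill fit.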
RXFP1 antag: blocks the human relaxin receptor RXFP1; Q9HBX9; HEK293-RXFP1, relaxin-stimulated cAMP HTRF, 30 min; hits give low values; activity change, negative = inhibition, % at 57.5 µM; 350,000 tested, 0.59% active; AID 1259400;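 active means activity change of -60% or lower, but not beyond a set lower limit; inconclusive means change between -60% and -40%, or beyond the set limit; inactive means change above -40%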; further: on the % scale 0 is the no-effect control and ±100 the full control effect
gsp agonist: activates gsp, the McCune-Albright syndrome mutation; gsp mutant cells, cAMP HTRF, 30 min; Potency, µM (doses to about 76.9 µM), for the others: top-dose activation (cAMP increase), actives largely listed as activators; 340,000 tested, 0.13% active; active means well fitted activation curve with a large enough effect; inconclusive means small, poorly fitted or top-dose-only effect, or another doubt; inactive means no such curve, though single readings can be large or run the other way; cell line not stated here;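 further: phosphodiesterase inhibitor Ro 20-1724 added with compounds to block cAMP breakdown; potency means the concentration at half of the fitted maximal effect; nearly all actives have a fitted effect of over 60% in size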
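Cells in DMEM/10% FBS with G418 were pretreated with compounds in DMSO plus […] (300 uM stock) for 30 min at 37C. cAMP was measured by HTRF (cAMP-d2 plus anti-cAMP antibody-K) after 30 min at room temperature.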
* marks the source's active call; other numbers are inactive results; ? = inconclusive; . = not tested or not shown; ! = not confirmed by another sample; [ ] = remark or other dose.

SMILES | TRPV1 ag | TRPV1 PAM | gsp antagonist | RXFP1 ag | RXFP1 antag | gsp agonist
O=C(CCC(=O)Nc1ccc(F)cc1)N/N=C/c1ccc(O)cc1O | 5.5 | -1.2 | 7.0% | -0.5% | 14.2 | ?
CCc1ccc2ncc3c(-c4ccc(C)cc4)nn(CC(=O)Nc4ccc(C)cc4)c3c2c1 | . | . | . | 5.0% | -10.1 | .
CC(C)N(CCCNC(=O)Cn1ncc2c([nH]c3ccccc32)c1=O)Cc1ccccc1 | 2.1 | 6.0 | 9.5% | 1.4% | -74.8*! | ?
O=C(CSc1nnc(CNC(=O)c2ccco2)o1)Nc1ccc(OC(F)(F)F)cc1 | 2.1 | -8.9 | 0.8% | 1.6% | -109.7* | -0.6%
CCCN(CCC)C(=O)CSc1nc2c(sc(=S)n2-c2ccc(OCC)cc2)c(=O)[nH]1 | 7.3 | -0.8 | 14.1µM* | 1.4% | -24.0 | 8.9%[15.4 µM]
Cc1ccc(C)c(-n2c3nc(=O)[nH]c(=O)c-3cc3c(C)nn(-c4ccccc4)c32)c1 | . | . | . | 1.4% | . | .
CCN(CC)C(=O)C1CCN(S(=O)(=O)c2ccc3c(c2)CCCN3C(=O)C2CCC2)CC1 | -1.0 | 1.4 | -19.3% | -2.5% | -79.0* | 7.5%
Cc1ccc(-n2c3nc(=O)[nH]c(=O)c-3cc3c(C)nn(-c4ccccc4)c32)c(C)c1 | -2.5 | -5.2 | 50.1µM* | 18.1% | -12.8 | -13.0%[15.4 µM]
CCCCNC(=O)c1sc(=S)n2c1[nH]c(=O)c1ccc(C(=O)NCCc3ccc(OC)c(OC)c3)cc12 | 3.4 | 6.7 | 35.5µM* | 1.0% | 4.9 | ?
CC(=O)c1ccc(/C=C/c2nc3ccccc3n2C)o1 | 3.8 | 2.5 | -1.9% | 25.1µM* | 48.6 | ?
Cc1cc(NC(=O)CSc2nnc3c(C)cc4c(C)ccc(C)c4n23)no1 | -1.4 | 18.9 | -0.7% | 0.9% | 10.3 | 9.2%
CC1OC(CC(=O)O)CC2=C1C(=O)c1c(O)cccc1C2=O (stereo not given) | . | . | ? | . | -62.8* | 38.4%
CC(=O)Nc1cc(C(=O)N2CCCC2)ccc1Sc1ccc(C)cc1 | -0.9 | -13.4 | 20µM* | 3.6% | -15.1 | 17.0%
CC(NC(=O)C1CCC(CNS(=O)(=O)c2ccccc2)CC1)c1ccccc1 (stereo not given) | 4.4 | -13.0 | -24.8% | 0.5% | 7.2 | 0.6%[15.4 µM]
COc1cccc(NC(=O)CN(C)C(=O)c2cc(-c3ccccc3)nc3ccccc23)c1 | ? | -5.2 | ? | -0.4% | -34.2 | 3.6%
COc1ccc(C(=O)Nc2ccc(Cl)c(S(=O)(=O)N3CCOCC3)c2)cc1 | . | . | ? | . | ? | 29.0%
COc1ccc(/C=N/NC(=O)c2ccccc2OCc2ccccc2)c(OC)c1 | 28.5 | -1.7 | ? | 1.4% | ? | -20.9%[15.4 µM]
Cc1cc(C(=O)CSc2nc3ccccc3[nH]2)c(C)n1CC1CCCO1 (stereo not given) | 5.0 | 25.2 | 31.6µM* | -0.7% | -38.3 | 6.6%
COc1ccccc1N1CCN(C(=O)c2cccc(S(=O)(=O)N3c4ccccc4CC3C)c2)CC1 (stereo not given) | . | . | 31.6µM* | . | -2.6 | 11.0%
CCOC(=O)c1cnc(-n2nc(C)cc2C)nc1NCc1ccccc1 | . | . | 35.5µM* | 0.5% | -25.3 | 5.1%
Cn1c(SCC(=O)Nc2ccc(NC(=O)c3cccc(F)c3)cc2)nnc1-c1ccncc1 | -1.0 | 17.7 | 8.4% | 2.6% | -11.5 | 13.5%[15.4 µM]
CC(=O)Nc1ccc(Br)c2ccccc12 | -0.2 | ? | 11.7% | 28.2µM* | 3.8 | 28.2µM*
O=C(NC1CCCc2ccccc21)c1c(F)cccc1Cl (stereo not given) | -3.3 | 18.6 | 4.0% | 3.8% | -9.5 | 10.5%[15.4 µM]
Cc1cccc(C)c1NC(=O)Cn1cnc2c(=O)n(C)c(=O)n(C)c21 | 1.3 | -18.4 | 0.4% | 10.7% | -1.0 | ?
O=C(CCc1ccc(S(=O)(=O)N2CCOCC2)cc1)Nc1nc(COc2ccccc2)cs1 | 5.5 | -14.9 | 28.2µM* | -0.1% | -0.4 | -0.3%
CCCc1nnc(NC(=O)c2cc(=O)c3cc(Cl)ccc3o2)s1 | . | . | . | 0.8% | -5.0 | .
